# Reference: PubChem BioAssay (NCI)
# Where “and” joins values, the source holds several entries; their conditions need not be identical. Equal values may be shown once. The panel holds about 83,000 compounds, 20% with a hit somewhere; the sample as a whole holds those more often.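 Step 1: grow cells in 96-well plates. Step 2: add test compound at a single concentration. Step 3: incubate 48 h. Step 4: record percent growth.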 Values without a mark were called inactive. Calls of active or inactive are those of the source. How the source made its calls: active means growth percent below 10; inactive means the rest.
# Tested on: MDA-MB-468 breast
# Assay: NCI-60 one-dose screen, 48 h (100 = growth as untreated, 0 = no growth, -100 = all killed)
# Conditions: 10 µM unless noted
row,SMILES,growth
1,Cc1cc(NCC(=O)Nc2ccc(-c3nc4ccccc4s3)cc2)no1,-46.7% (active)
2,CCCCCN(CCCCC)C(C)C(O)c1ccc2cc(Cl)c3ccccc3c2c1 (stereo not given),91%
3,CCCC/C=N/NC(=S)NCc1ccccc1,93%
4,Clc1ccc(-c2nc(NCCc3ccccc3)nc3c(NCCc4ccccc4)cnn23)cc1,47.8%
5,O=C(Nc1ccc(-n2ccc3c(NC(=O)c4ccccc4)ncnc32)cc1)c1ccc(Cl)c(C(F)(F)F)c1,-5.36% (active)
6,CCN(CC)CC(O)c1cc(-c2ccc(Cl)cc2)nc2c(C)c(Cl)ccc12 (stereo not given),-88.6% (active)
7,OCC1C2C=CC(C2)C1CO (stereo not given),98.4%
8,Cc1cccc(NC(=O)[C@@H]2c3ccccc3C(=O)N(c3ccc(Cl)cc3)[C@H]2c2ccc(Cl)cc2)n1,17.7%
9,COc1ccc(Cl)cc1C(=O)Nc1nc2ccc(Cl)cc2s1,76.7%
10,Oc1ccccc1/C=N/Nc1ccc2ccccc2n1,15.1%
11,Cc1nn(-c2ccccc2)nc1C(=O)Nc1ccccc1C(=O)NCC1CC1,107% and 87.5%
12,O=P(OCCCl)(OCCCl)C(O)c1ccccc1Cl (stereo not given),109%
13,CC(=O)Nc1ccc(NC(C)=O)c2c1C(=O)c1ccccc1C2=O,107%
14,C/C(=C(/c1ccc(Cl)cc1)c1ccc(OCCN2CCCC2)cc1)c1ccc(Cl)cc1,91.1%
15,O=C(NO)c1ccc(Cn2c(=O)n(CCc3ccccc3)c(=O)c3ccccc32)cc1,40.9%
16,O=C1N/C(=C\c2ccccc2)c2ncccc21,96.2%
17,O=C(O)CCCN1C(=O)NC2(C1=O)c1ccccc1-c1ccccc12,98.2%
18,O=C1CCC/C=C\C[C@H]2C=CC(=O)/C2=C/C[C@H](C/C=C\CC(F)(F)F)O1,-46.5% (active)
19,CCN(Cc1ccc(Cl)c(Cl)c1)c1ccc2nc(N)nc(N)c2c1C,-84.2% (active)
20,COC1=CC=CC2(OC)C3(O)CCCc4cccc(c43)N3C(=O)COC132 (stereo not given),115%

row,SMILES,growth
1,COc1ccc(-c2c(-c3nc4ccc(N5CCOCC5)cc4[nH]3)[nH]c(C)c2C(C)=O)cc1,23.1%
2,CN(C)c1ccc(C2CC(c3ccccc3)=NN2/C=C2\SC(=O)NC2=O)cc1 (stereo not given),100%
3,OC(c1ccccc1)(c1ccccc1)C(F)(F)F,113%
4,CC/C=C\C[C@@H]1C/C=C2/C(=O)C=C[C@H]2C/C=C\CCCC(=O)O1,-63.3% (active)
5,N#CC1c2ccccc2C=CN1C(=O)N(c1ccccc1)c1ccccc1 (stereo not given),5.11% (active)
6,NC(=O)C1=C[C@H]2[C@H]3C=C[C@@]2(O)C(=O)O[C@@H]3O1,-5.42% (active)
7,CN(C(=S)S(=O)(=O)C12CC3CC(CC(C3)C1)C2)c1ccccc1,61.7%
8,CCCCCCNC(=O)Nc1ncnc2c1ncn2-c1ccccc1,105%
9,Cc1nc2ccccc2c(/C=C/c2ccc(Cl)cc2)c1C(=O)/C=C/c1cccs1,79.7%
10,C=C(C)[C@@H]1CC[C@]2(C(N)=O)CC[C@]3(C)[C@H](CC[C@@H]4[C@@]5(C)CCCNC(C)(C)[C@@H]5CC[C@]43C)[C@@H]12,78.3%
11,COc1ccc(Cn2cc(Cn3cc(C=C4C(=O)NC(=O)NC4=O)c4ccccc43)nn2)cc1,18.5%
12,Cc1ccc2oc(=O)cc(-c3nc4ccc([N+](=O)[O-])cc4[nH]3)c2c1,29%
13,Cc1ccc(CCCC(=O)O)c(C)c1,91.7%
14,FC(F)(F)c1cc(Br)cc(-c2cc(-c3ccc4c(c3)OCCO4)[nH]n2)c1,40.6%
15,COc1cccc(/C(C)=N/NC(=O)CSc2nc3ccccc3c(=O)n2CCc2ccc(S(N)(=O)=O)cc2)c1,35.3%
16,CC(N)C(Cc1ccc(Cl)cc1)c1ccc(Cl)cc1 (stereo not given),41.6%
17,CCc1ccc(OCc2ccccc2C(=O)Nc2ccc3nc(C)cc(N)c3c2)cc1,-58.4% (active)
18,CCC(c1cccc(Br)c1)C(C(=O)O)c1ccc(OC)cc1 (stereo not given),102%
19,COc1ccc(OC)c(NC(=O)c2sc3nc4c(cc3c2N)C(=O)CCC4)c1,37.5%
20,Cn1cc(-c2ccc3c(c2)ncn3-c2ccc(CC(=O)Nc3cc(C(C)(C)C)on3)cc2)cn1,35.5%
